“And” between values parts separate entries of the source, which are not always exact repeats. Equal entries are not always repeated. Results filed as inconclusive are left out. Entries that show only a call come without a potency. More than one record can exist for a structure, and the calls need not agree. The source made the active and inactive calls. Unless noted, calls come from the whole dose curve.
Experiments:
[1] = qHTS assay to identify small molecule agonists of the peroxisome proliferator-activated receptor delta (PPARd) signaling pathway - cell viability counter screen (AID 743211; active = well fitted curve in the direction sought with a large enough effect in the repeat runs; an effect the other way counts as inactive or inconclusive; note: nearly all actives have a fitted effect of over 55% in size; note: potency is the fitted concentration of half-maximal effect)
Procedure, shortened: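 qHTS cell viability: PPARd-bla HEK293H; 17 h cpd, 37C; CellTiter-Glo, luminescence at 30 min RT.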

[2] = qHTS assay to identify small molecule antagonists of the peroxisome proliferator-activated receptor delta (PPARd) signaling pathway - cell viability counter screen (AID 743213; active = well fitted curve in the direction sought with a large enough effect in the repeat runs; an effect the other way counts as inactive or inconclusive; note: nearly all actives have a fitted effect of over 50% in size; note: potency is the fitted concentration of half-maximal effect)
Procedure, shortened: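 Viability counter-screen, qHTS format: PPARd-bla HEK293H, L165041 300 nM final, 17 h compound exposure at 37 C, CellTiter-Glo luminescence after 30 min RT.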

[3] = biological target: Peroxisome proliferator-activated receptor delta (Homo sapiens) (UniProt Q03181); assay: qHTS assay to identify small molecule antagonists of the peroxisome proliferator-activated receptor delta (PPARd) signaling pathway (AID 743215; active = well fitted inhibition curve with a large enough effect in the signal ratio in the repeat runs, not every such curve was filed as active; the % refers to the signal ratio;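 note: cells stimulated with agonist L165041 at 300 nM final during compound exposure; series mostly up to about 62 µM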)
Peroxisome proliferator-activated receptor delta (Homo sapiens), sequence (Q03181 whole entry, looked up): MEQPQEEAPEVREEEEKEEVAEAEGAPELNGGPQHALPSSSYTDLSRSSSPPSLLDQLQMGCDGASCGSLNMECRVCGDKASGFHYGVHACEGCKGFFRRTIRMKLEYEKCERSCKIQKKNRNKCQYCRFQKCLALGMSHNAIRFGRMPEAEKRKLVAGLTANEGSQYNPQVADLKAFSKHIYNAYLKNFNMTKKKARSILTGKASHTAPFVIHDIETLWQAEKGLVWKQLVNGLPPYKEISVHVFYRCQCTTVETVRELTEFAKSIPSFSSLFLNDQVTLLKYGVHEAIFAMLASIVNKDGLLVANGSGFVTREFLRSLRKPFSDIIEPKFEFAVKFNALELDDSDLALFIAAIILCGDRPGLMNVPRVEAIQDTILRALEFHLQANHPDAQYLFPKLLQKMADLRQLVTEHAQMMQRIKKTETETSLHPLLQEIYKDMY
Procedure, shortened: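 PPARd-bla HEK293H cells (UAS-bla reporter) preincubated 5 h, then given compound plus 300 nM final L165041 agonist for 17 h at 37 C. Beta-lactamase activity read by LiveBLAzer B/G FRET substrate fluorescence after 2 h at room temperature.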

[4] = qHTS assay to identify small molecule agonists of the farnesoid-X-receptor (FXR) signaling pathway - cell viability counter screen (AID 743218; active = well fitted curve in the direction sought with a large enough effect in the repeat runs; an effect the other way counts as inactive or inconclusive; note: nearly all actives have a fitted effect of over 45% in size; note: potency is the fitted concentration of half-maximal effect)
Procedure, shortened: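 FXR-UAS-bla HEK 293T cells exposed to compounds for 16 h at 37C. Cytotoxicity read in the same wells by CellTiter-Glo luminescence after 30 min at room temperature, following the beta-lactamase FRET read.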

[5] = qHTS assay to identify small molecule antagonists of the farnesoid-X-receptor (FXR) signaling pathway - cell viability counter screen (AID 743221; active = well fitted cell-killing curve with a large enough effect in the repeat runs, not every such curve was filed as active; note: nearly all actives have a fitted effect of over 50% in size; note: potency is the fitted concentration of half-maximal effect)
Procedure, shortened: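 After a 5 h settling period, FXR-bla HEK 293T cells receive compound and chenodeoxycholic acid (50 uM final) and incubate 16 h at 37 C; CellTiter-Glo luminescence, read after 30 min at room temperature, reports cell viability.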

[6] = qHTS assay to identify small molecule agonists of the vitamin D receptor (VDR) signaling pathway - cell viability counter screen (AID 743224; active = well fitted curve in the direction sought with a large enough effect in the repeat runs; an effect the other way counts as inactive or inconclusive; note: nearly all actives have a fitted effect of over 50% in size; note: potency is the fitted concentration of half-maximal effect)
Procedure, shortened: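 VDR-bla cells, 4 h after plating, exposed to compounds for 16 h at 37C; viability then read in the same wells as CellTiter-Glo luminescence after 30 min at room temperature, following the bla FRET read.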

[7] = qHTS assay to identify small molecule antagonists of the vitamin D receptor (VDR) signaling pathway - cell viability counter screen (AID 743225; active = well fitted curve in the direction sought with a large enough effect in the repeat runs; an effect the other way counts as inactive or inconclusive; note: nearly all actives have a fitted effect of over 50% in size; note: potency is the fitted concentration of half-maximal effect)
Procedure, shortened: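 Parallel cytotoxicity test: VDR-UAS-bla HEK 293T, 3 nM (final) 1-alpha,25-dihydroxyvitamin D3 with test compound, 16 h, 37C. Endpoint is CellTiter-Glo luminescence in the same wells.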

[8] = qHTS assay to identify small molecule agonists of the NFkB signaling pathway - cell viability counter screen (AID 1159515); note: nearly all actives have a fitted effect of over 55% in size; note: potency is the fitted concentration of half-maximal effect
Procedure, shortened: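 NFkB-bla ME-180 cells, 2,000/well, plated overnight at 37 C; compound added for 5 hr at 37 C. Viability read in the same wells as the bla reporter, by CellTiter-Glo luminescence after 30 min at room temperature.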

[9] = qHTS assay to identify small molecule agonists of the endoplasmic reticulum stress response signaling pathway - cell viability counter screen (AID 1159517); note: nearly all actives have a fitted effect of over 50% in size; note: potency is the fitted concentration of half-maximal effect
Procedure, shortened: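 HeLa cells carrying an ESRE-driven beta-lactamase reporter receive compound for 5 hr at 37 C. Cell viability is then gauged with CellTiter-Glo by luminescence, 30 min at room temperature.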

[10] = qHTS assay to identify small molecule antagonists of the retinoid-related orphan receptor gamma (ROR-gamma) signaling pathway - cell viability counter screen (AID 1159520; active = well fitted curve in the direction sought with a large enough effect in the repeat runs; an effect the other way counts as inactive or inconclusive; note: nearly all actives have a fitted effect of over 50% in size; note: potency is the fitted concentration of half-maximal effect)
Procedure, shortened: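 Cytotoxicity was read from cellular ATP (CellTiter-Glo luminescence) after 16 hr at 37 C with 1 uM doxycycline induction. The inducer was added 2 hr after compound transfer to Tet-on ROR gamma CHO cells.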

[11] = biological target: Nuclear receptor ROR-gamma (Homo sapiens) (UniProt P51449); assay: qHTS assay to identify small molecule antagonists of the retinoid-related orphan receptor gamma (ROR-gamma) signaling pathway (AID 1159521; active = well fitted curve in the direction sought with a large enough effect in the repeat runs; an effect the other way counts as inactive or inconclusive; note: nearly all actives have a fitted effect of over 50% in size; note: potency is the fitted concentration of half-maximal effect)
Procedure, shortened: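 Decreased RORE-driven luciferase luminescence indicates antagonism. Tet-on RORγ CHO cells received compound, then 1 uM final doxycycline 2 h later; signal read after 16 h incubation.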

[12] = qHTS assay to identify small molecule agonists of the AP-1 signaling pathway - cell viability counter screen (AID 1159525); note: nearly all actives have a fitted effect of over 55% in size; note: potency is the fitted concentration of half-maximal effect
Procedure, shortened: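 Luminescent ATP readout (Cell Titer Glo, 30 min RT), normalised to DMSO and tetra n-octyl ammonium bromide controls. Cells were ME-180 AP-1-bla in 0.5% dialyzed FBS Opti-MEM, with a 5 h, 37 °C compound exposure.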

[13] = biological target: Bile acid receptor (Homo sapiens) (UniProt Q96RI1); assay: qHTS assay to identify small molecule agonists of the farnesoid-X-receptor (FXR) signaling pathway (AID 743220; active = well fitted activation curve with a large enough effect in the signal ratio in the repeat runs, not every such curve was filed as active; the % refers to the signal ratio)
Bile acid receptor (Homo sapiens), sequence (Q96RI1 whole entry, looked up): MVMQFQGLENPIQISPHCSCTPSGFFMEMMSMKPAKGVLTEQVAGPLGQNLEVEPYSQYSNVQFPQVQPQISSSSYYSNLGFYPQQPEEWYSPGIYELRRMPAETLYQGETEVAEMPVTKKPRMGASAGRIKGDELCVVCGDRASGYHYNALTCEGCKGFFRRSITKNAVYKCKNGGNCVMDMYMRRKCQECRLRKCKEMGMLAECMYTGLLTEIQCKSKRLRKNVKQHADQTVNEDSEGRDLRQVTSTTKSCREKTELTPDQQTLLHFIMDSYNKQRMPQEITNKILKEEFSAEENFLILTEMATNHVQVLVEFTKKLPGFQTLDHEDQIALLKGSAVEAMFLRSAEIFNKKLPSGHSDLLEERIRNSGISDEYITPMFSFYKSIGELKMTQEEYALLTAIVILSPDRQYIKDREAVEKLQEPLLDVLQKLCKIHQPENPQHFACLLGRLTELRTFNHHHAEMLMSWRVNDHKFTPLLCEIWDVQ
Procedure, shortened: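 Beta-lactamase reporter under UAS control in GeneBLAzer FXR HEK 293T cells (5000/well) measured with LiveBLAzer FRET substrate after 2 h at room temperature. Compound exposure lasted 16 h at 37C.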

[14] = biological target: Vitamin D3 receptor (Homo sapiens) (UniProt P11473); assay: qHTS assay to identify small molecule agonists of the vitamin D receptor (VDR) signaling pathway (AID 743222)
Vitamin D3 receptor (Homo sapiens), sequence (P11473 whole entry, looked up): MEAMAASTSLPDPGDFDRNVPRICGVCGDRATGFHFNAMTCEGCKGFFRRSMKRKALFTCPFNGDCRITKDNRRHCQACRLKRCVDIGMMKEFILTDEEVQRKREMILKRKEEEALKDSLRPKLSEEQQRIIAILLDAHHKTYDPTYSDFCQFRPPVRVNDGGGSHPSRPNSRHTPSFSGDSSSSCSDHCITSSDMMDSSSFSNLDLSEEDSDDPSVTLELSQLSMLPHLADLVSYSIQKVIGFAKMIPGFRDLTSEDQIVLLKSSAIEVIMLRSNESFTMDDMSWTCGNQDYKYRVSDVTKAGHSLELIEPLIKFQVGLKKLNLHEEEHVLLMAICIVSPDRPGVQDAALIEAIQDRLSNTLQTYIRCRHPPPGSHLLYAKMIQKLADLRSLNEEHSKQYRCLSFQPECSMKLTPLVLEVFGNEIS
Procedure, shortened: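 VDR-bla cells plated 4 h at 37 C, then exposed to compounds for 16 h at 37 C. Beta-lactamase reporter activity measured by fluorescence after 2 h room-temperature loading with LiveBLAzer B/G FRET substrate.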

[15] = biological target: Vitamin D3 receptor (Homo sapiens) (UniProt P11473); assay: qHTS assay to identify small molecule antagonists of the vitamin D receptor (VDR) signaling pathway (AID 743223; active = well fitted inhibition curve with a large enough effect in the signal ratio in the repeat runs, not every such curve was filed as active; the % refers to the signal ratio)
Procedure, shortened: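 Reporter line VDR-bla; stimulus 1alpha,25-(OH)2 vitamin D3, 3 nM final; compound co-addition, 16 h 37C/5% CO2; LiveBLAzer B/G substrate 2 h RT; fluorescence intensity.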

[16] = qHTS assay to identify small molecule agonists of the endoplasmic reticulum stress response signaling pathway (AID 1159516; active = well fitted activation curve with a large enough effect in the signal ratio in the repeat runs, not every such curve was filed as active; the % refers to the signal ratio)
Procedure, shortened: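 CellSensor ESRE-bla HeLa cells, 1,500 per well, plated overnight, then exposed to compounds for 5 hr at 37 C. Beta-lactamase reporter read with LiveBLAzer B/G FRET substrate after 2 hr at room temperature, 405 nm excitation, 460 and 530 nm emission.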

[17] = qHTS assay to identify small molecule agonists of the AP-1 signaling pathway (AID 1159526)
[18] = biological target: Peroxisome proliferator-activated receptor delta (Homo sapiens) (UniProt Q03181); assay: qHTS assay to identify small molecule agonists of the peroxisome proliferator-activated receptor delta (PPARd) signaling pathway (AID 743212)
Procedure, shortened: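 HEK293H PPARd-bla cells; 5 h preincubation 37 C/5% CO2; compound (DMSO) 37 C; LiveBLAzer B/G FRET substrate 2 h RT; fluorescence intensity.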

[19] = biological target: Retinoic acid receptor RXR-alpha (Homo sapiens) (UniProt P19793); assay: qHTS assay to identify small molecule agonists of the RXR signaling pathway (AID 1159527); note: nearly all actives have a fitted effect of over 35% in size
Retinoic acid receptor RXR-alpha (Homo sapiens), sequence (P19793 whole entry, looked up): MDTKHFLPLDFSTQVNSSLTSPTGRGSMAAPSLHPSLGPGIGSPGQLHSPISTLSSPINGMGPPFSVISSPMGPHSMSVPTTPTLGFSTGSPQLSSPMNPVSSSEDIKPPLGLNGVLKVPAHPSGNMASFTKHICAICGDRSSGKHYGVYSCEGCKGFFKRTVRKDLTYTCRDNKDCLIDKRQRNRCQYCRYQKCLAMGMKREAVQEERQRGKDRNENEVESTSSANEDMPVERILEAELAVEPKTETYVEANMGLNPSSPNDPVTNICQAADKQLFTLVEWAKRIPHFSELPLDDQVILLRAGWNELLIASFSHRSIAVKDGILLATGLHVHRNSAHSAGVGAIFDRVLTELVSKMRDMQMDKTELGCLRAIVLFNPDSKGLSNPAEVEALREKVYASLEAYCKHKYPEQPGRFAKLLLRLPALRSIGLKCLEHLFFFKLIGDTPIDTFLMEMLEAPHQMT
Procedure, shortened: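 16 hr incubation of compound-treated RXR-alpha-UAS-bla HEK 293T cells (2% charcoal-stripped FBS, 37 C) preceded a 2 hr room-temperature LiveBLAzer FRET substrate step and blue/green fluorescence measurement.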

[20] = biological target: Bile acid receptor (Homo sapiens) (UniProt Q96RI1); assay: qHTS assay to identify small molecule antagonists of the farnesoid-X-receptor (FXR) signaling pathway (AID 743217; active = well fitted inhibition curve with a large enough effect in the signal ratio in the repeat runs, not every such curve was filed as active; the % refers to the signal ratio; note: potency is the fitted concentration of half-maximal effect)
Procedure, shortened: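 FXR-UAS-bla HEK 293T cells (beta-lactamase reporter) given compound plus chenodeoxycholic acid (50 uM final), 16 h at 37C. LiveBLAzer B/G FRET substrate added for 2 h at room temperature; fluorescence read.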

Structure (SMILES) | Potency [1] | Potency [2] | Potency [3] | Potency [4] | Potency [5] | Potency [6] | Potency [7] | Potency [8] | Potency [9] | Potency [10] | Potency [11] | Potency [12] | outcome [13] | outcome [14] | Potency [15] | Potency [16] | Potency [17] | outcome [18] | Potency [19] | Potency [20]
CC(C)[C@@H](C(=O)O[C@@H](C#N)c1cccc(Oc2ccccc2)c1)c1ccc(Cl)cc1 | inactive | inactive | inactive | inactive | inactive | inactive | inactive | inactive | inactive | inactive | 17.5 µM (active) | inactive | – | – | – | – | – | – | – | –
CC(C)CCCCCCCOC(=O)c1ccccc1C(=O)OCCCCCCCC(C)C | inactive | inactive | – | inactive | inactive | inactive | – | inactive | inactive | – | inactive | inactive | inactive | inactive | inactive | inactive | inactive | – | – | –
CCCCCCCCn1sccc1=O | 1.95 µM (active) and 2.04 µM (active) | 1.38 µM (active) and 1.82 µM (active) | – | 7.78 µM (active) and 5.13 µM (active) | 6.18 µM (active) and 4.57 µM (active) | 873 nM (active) and 1.15 µM (active) | 19.5 µM (active) and 22.9 µM (active) | 49.1 µM (active) and 3.63 µM (active) | – | 24.4 µM (active) and 9.05 µM (active) | 6.13 µM (active) and 9.05 µM (active) | 5.51 µM (active) and 5.13 µM (active) | – | inactive | – | – | – | – | – | –
CCCC[N+](CCCC)(CCCC)CCCC | inactive | inactive | – | – | inactive | inactive | inactive | inactive | inactive | – | inactive | inactive | – | inactive | – | inactive | inactive | inactive | – | –
O=C(Cc1ccccc1)OCCc1ccccc1 | inactive | inactive | inactive | inactive | inactive | inactive | – | inactive | inactive | – | – | inactive | – | inactive | – | inactive | inactive | inactive | inactive | –
O=P(OCC(Br)CBr)(OCC(Br)CBr)OCC(Br)CBr (centres undefined) | – | – | – | – | inactive | – | – | inactive | inactive | inactive | – | inactive | inactive | – | – | – | inactive | inactive | – | 46.5 µM (active)
CCCCCCCCCCCC[N+](C)(C)CCOc1ccccc1 | 13.8 µM (active) and 11.9 µM (active) | 17.4 µM (active) | – | 24.6 µM (active) | 49 µM (active) | 24.6 µM (active) and inactive | 21.9 µM (active) and 21.3 µM (active) | 13.8 µM (active) and inactive | 15.5 µM (active) and 19 µM (active) | 61.1 µM (active) | 27.3 µM (active) | 49 µM (active) and 23.9 µM (active) | – | inactive | – | – | – | – | – | –
C=CCOC(=O)C(C)(C)OC(=O)c1cc(-n2c(=O)cc(C(F)(F)F)n(C)c2=O)ccc1Cl | inactive | inactive | inactive | inactive | – | inactive | inactive | inactive | inactive | – | inactive | inactive | – | – | – | inactive | inactive | – | inactive | –
COc1cc(CC#N)cc(OC)c1OC | inactive | inactive | – | – | inactive | inactive | inactive | inactive | inactive | – | inactive | inactive | – | inactive | inactive | inactive | inactive | – | inactive | –
CCCCC(CC)COC(=O)c1c(Br)c(Br)c(Br)c(Br)c1C(=O)OCC(CC)CCCC (centres undefined) | inactive | inactive | inactive | inactive | inactive | inactive | – | inactive | inactive | – | – | inactive | inactive | inactive | inactive | inactive | inactive | inactive | inactive | inactive

From PubChem BioAssay (Tox21)
